A selection: hits, their analogues and other compounds. The true share with any hit is near 3.1%.
PAX8 reporter = inhibitors of PAX8-driven TPO luciferase reporter, primary screen, RMG-I cells, single concentration; SteadyGlo, 24 h; inhibition, % at 12.6 µM; hit rate 1.2% among 360,000;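 active = mean replicate inhibition at least 60% with every replicate also reaching 60%; inconclusive = only one of the two criteria is met; inactive = mean below 60% and not all replicates reaching 60%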;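 note: luciferase light reporting Pax8 driven TPO promoter activity; plate controls were median of neutral control wells for no effect and mitoxantrone controls for full effect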
INS-1E GSIS act = GLuc luminescence reporter in INS-1E cells, primary screen for activators of glucose-dependent secretion of insulin; INS-1E GLuc reporter insulin secretion, 2-3 h; activation, % at 16.6 µM; hit rate 0.61% among 370,000; AID 743287, 2014;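 active = lowest replicate activation of at least 40%, so every replicate reaches that level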;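 note: 0% = median of neutral control wells and 100% = median of IBMX positive control wells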
miR122 inh = miR-122 Renilla sensor signal increase in Huh7, primary screen, miR-122 inhibitor project, cell-based, single point, plate reader. Huh7 miR-122 Renilla luciferase sensor, 48 h; neutral wells = 0, positive control = 100. hit rate 0.3% among 340,000. activation (reporter increase), % at 12.5 µM;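 active = mean replicate activation score at least 90 and every replicate individually at or above 90; inconclusive = only one of the two criteria met; inactive = neither criterion met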;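 note: higher luciferase means less miR-122 activity so hits act as miR-122 inhibitors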
EWS-Fli block = EWS/Fli-driven NR0B1 reporter inhibitors, primary screen, A673 cells, NR0B1 luciferase, luminescence, MLPCN library; inhibition, % at 12.6 µM; viability-normalised; hit rate 0.67% among 350,000;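 active = mean inhibition of at least 50% after viability correction, with every replicate also passing that limit; inconclusive = mean reaches 50% but only one of two replicates passes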;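 note: firefly luciferase signal divided by Alamar Blue viability fluorescence both relative to DMSO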
HIV Env fusion = inhibitors of HIV-1 Env-driven cell-cell fusion, primary screen, HeLa-JRFL effector, CEM21 target cells, luciferase; inhibition, % at 12.3 µM; hit rate 1.1% among 360,000;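 active = mean replicate inhibition score of at least 50 and every replicate individually at or above 50; inconclusive = only one of the two criteria met; inactive = mean below 50 and not all replicates reaching 50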;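 note: 0% = plate neutral controls and 100% = maraviroc near 300 nM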
C2C12 statin = suppressors of statin myotoxicity in C2C12 myotubes, primary screen, cell-based, single point, plate reader; C2C12 myotubes + simvastatin, ATP luminescence, 48 h; scaled: DMSO 0, geranylgeraniol control 100; rescue of ATP level, % at 7.49 µM; hit rate 0.78% among 330,000; AID 602340, 2012;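 active = mean ATP rescue above about 67%, or every replicate alone reaching that limit, limit read from the data, passing the limit was not always enough; inconclusive = no clear call, values can overlap the other calls; inactive = mean under the limit and some replicate under it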;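 note: myotubes were challenged with 10 µM simvastatin during compound exposure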
Starred values were filed as active, the others as inactive; ? = inconclusive; . = no result given; [ ] = another dose, or the depositor's remark.

SMILES | PAX8 reporter | INS-1E GSIS act | miR122 inh | EWS-Fli block | HIV Env fusion | C2C12 statin
Cc1noc(C)c1NC(=O)N(C)C[C@H]1OCCCC[C@@H](C)Oc2ccc(NS(=O)(=O)c3ccc(F)cc3)cc2C(=O)N([C@H](C)CO)C[C@@H]1C | -18 | 21 | 9[16.7 µM] | -9 | 60*[16.7 µM] | -1
Cc1ccc(C(=O)Nc2cccc(C(F)(F)F)c2)cc1NC(=O)c1c[nH]c2cc(C(F)(F)F)ccc2c1=O | 10 | . | 6 | -4 | . | 5
CN(C[C@H](c1ccccc1)N(C[C@H](Cc1ccccc1)N(CCc1ccccc1)N=O)N=O)N=O | 45 | -6 | . | 14 | 32 | -20
Cc1cc2c(cc1C)C(c1ccccc1OC(C)C)CC(=O)N2 (stereo not drawn) | -48 | -50 | . | 33 | -12 | -58
Cc1ccc(S(=O)(=O)N(C)C[C@H]2Oc3ccc(NC(=O)Nc4ccc5c(c4)OCO5)cc3C(=O)N([C@H](C)CO)C[C@@H]2C)cc1 | 0 | -2 | 4[16.7 µM] | 2 | 4[16.7 µM] | -19
Cc1ccccc1N1C(N)=NC(N)=NC1(C)C | . | . | -3 | . | . | -5
COc1ccc(/C=N/NS(=O)(=O)c2ccccc2)cc1OC(=O)c1ccc(C)cc1 | . | . | -1 | . | . | 110*
O=C(CCc1ccccc1)Nc1ncc2c(n1)CCCC2=O | . | . | 3 | . | . | 5
O=C(Nc1nc(-c2ccccn2)cs1)c1ccc(F)c(S(=O)(=O)N2CCOCC2)c1 | 84* | 9 | -6 | 8 | 42 | -62
C[C@H]1CN([C@@H](C)CO)C(=O)c2cc(NC(=O)Nc3ccc4c(c3)OCO4)ccc2O[C@H]1CN(C)S(=O)(=O)c1cccs1 | . | -6 | 4[16.7 µM] | -6 | 57*[16.7 µM] | .
C=CCn1c(SCC(=O)Nc2ccc3c(c2)OCO3)nnc1-c1ccccc1OC | . | . | 11 | . | . | 0
CC1CCCN(c2ncnc3c2cnn3-c2ccc(Cl)cc2)C1 (stereo not drawn) | 76* | 2 | 6 | 86* | 27 | -26
N=C1/C(=C/c2cccn2Cc2ccc(Cl)cc2)C(=O)N=C2SC=CN12 | . | 148* | . | . | 63* | .
C[C@@H]1CN([C@@H](C)CO)C(=O)c2cc(NC(=O)Nc3ccc(C(F)(F)F)cc3)ccc2O[C@@H](C)CCCCO[C@H]1CN(C)Cc1ccc(Cl)c(Cl)c1 | 93* | 18 | 1[16.7 µM] | -4 | 26[16.7 µM] | -25
COC(=O)c1nn(-c2ccc(OC)cc2)c(=O)cc1Oc1ccccc1 | . | . | -3 | . | 1 | 1
O=C(O)C[C@H]1CC[C@H](NC(=O)Nc2ccccc2)[C@@H](CO)O1 | -3 | -4 | . | 9 | -4[16.7 µM] | -18
O=C(C[C@H]1CC[C@@H]2[C@H](COC[C@@H](O)CN2CCC(F)(F)F)O1)NCc1ccc(Oc2ccccc2)cc1 | 51 | -19 | -2[16.7 µM] | 4 | -21[16.7 µM] | 7
O=c1c[n+]([O-])c2ccccc2n1OCc1c(F)cccc1F | . | . | 111* | . | . | -1
C[C@@H]1CN([C@H](C)CO)C(=O)Cc2cc(NC(=O)CCC(F)(F)F)ccc2O[C@H]1CN(C)Cc1ccncc1 | -5 | 13 | -3[16.7 µM] | . | 11[16.7 µM] | -15
C=CCn1c(SCC(=C)C)nc2c1c(=O)[nH]c(=O)n2C | -2 | 31 | -10 | 4 | -57 | 6
O=C(C[C@@H]1CC[C@@H](NC(=O)Nc2ccc3c(c2)OCO3)[C@@H](CO)O1)NCc1ccccc1 | -5 | 21 | . | -2 | 2[16.7 µM] | -1
CC(C)c1ccc(C(=O)N/N=C/c2cccc(Cl)c2Cl)cc1 | . | . | 4 | . | . | 113*
Fc1cccc(CN2C[C@@H]3N[C@H](C2)C3c2ccc(-c3cncnc3)cc2)c1 (stereo partly drawn) | 8 | -6 | . | 23 | . | .
O=C(c1cccs1)N1C[C@H](O)[C@@H](n2cc(C3CC3)nn2)C[C@@H]1c1ccccc1 | 98* | -11 | 1 | 18 | 9 | -10
N#Cc1cccc(CN2C=NS(=O)(=O)c3ccccc32)c1 | -3 | -3 | 1 | 7 | 13 | 3
SMILES | PAX8 reporter | INS-1E GSIS act | miR122 inh | EWS-Fli block | HIV Env fusion | C2C12 statin
O=C(Nc1ccc(F)cc1)c1cccnc1Oc1ccccc1 | -26 | 89* | -19 | 5 | -5 | 8
C[C@H]1CN([C@@H](C)CO)C(=O)Cc2cc(NC(=O)Nc3cccc4ccccc34)ccc2O[C@@H]1CN(C)Cc1ccccc1 | 21 | -7 | -9[16.7 µM] | 0 | -1[16.7 µM] | 55
C/C=C(\C)C(=O)Nc1cccc(C2=NOC3(C2)C[C@@H](C(N)=O)N(C(=O)c2cc([N+](=O)[O-])cc([N+](=O)[O-])c2C)C3)c1 (stereo partly drawn) | 13 | -7 | -4 | 6 | -3 | -2
CC(C)C#Cc1cnc2c(c1)C(=O)N([C@H](C)CO)C[C@H](C)[C@@H](CN(C)C(=O)c1ccccn1)O2 | . | 17 | 0[16.7 µM] | -4 | -14[16.7 µM] | 8
C[C@H]1CN([C@@H](C)CO)C(=O)c2cc(NC(=O)Nc3ccc(C(F)(F)F)cc3)ccc2O[C@@H]1CN(C)C(=O)Nc1ccc(C(F)(F)F)cc1 | 17 | -10 | -11[16.7 µM] | 2 | -29[16.7 µM] | 34
Cc1ccc(S(=O)(=O)N(C)C[C@@H]2Oc3c(NC(=O)c4ccncc4)cccc3C(=O)N([C@H](C)CO)C[C@H]2C)cc1 | -2 | 21 | 0[16.7 µM] | 1 | -17[16.7 µM] | -16
O=C(Nc1ccc(S(=O)(=O)NCCc2ccccc2)cc1)c1ccncc1 | 17 | -14 | . | 7 | 34 | .
CN(Cc1ccc(F)cc1)C(=O)c1cccc(S(=O)(=O)N2CCN(c3ccc(F)cc3)CC2)c1 | 37 | -27 | -2 | 31 | 57* | 9
C[C@@H]1CN([C@H](C)CO)S(=O)(=O)c2ccc(C#Cc3ccncc3)cc2O[C@@H]1CN(C)S(=O)(=O)c1ccccc1 | . | -47 | 41[16.7 µM] | 14 | 29[16.7 µM] | -17
CCOC(=O)c1cnc2ccc(OCC)cc2c1NCc1ccccc1OC | 10 | -16 | . | . | 95* | .
CCOC(=O)CSc1nc2ccccc2c(=O)n1CC1CCC(C(=O)NCc2ccco2)CC1 (stereo not drawn) | 15 | 14 | 138* | . | 23 | 0
C[C@H](CO)N1C[C@H](C)[C@H](CN(C)C(=O)Cc2ccccc2)OCCCC[C@H](C)Oc2ccc(NS(=O)(=O)c3ccc(Cl)cc3)cc2C1=O | 67* | 1 | -19[16.7 µM] | -9 | 23[16.7 µM] | .
COc1ccc(-c2cc(=O)c3cc(O)ccc3o2)cc1 | . | -2 | -4 | -94 | . | 14
Cc1noc(C)c1S(=O)(=O)N(C)C[C@@H]1Oc2ccc(NC(=O)Nc3cccc4ccccc34)cc2CC(=O)N([C@@H](C)CO)C[C@@H]1C | -15 | -3 | -8[16.7 µM] | -12 | 59*[16.7 µM] | 19
CC(C)(C)c1ccc(Cn2nnc3c(=O)[nH]c(C4CCCN(C(=O)Cc5cccs5)C4)nc32)cc1 (stereo not drawn) | . | -36 | -2 | . | 63* | 60
Cc1ccc(OCC(O)CNC(C)c2ccccc2)cc1C (stereo not drawn) | 16 | . | -23 | 1 | 60* | 8

Bioassay records (PubChem)
